CDC25B CDK2 inh: primary biochemical HTRF screen for blockers of M-phase inducer phosphatase 2 binding to CDK2/cyclin A | HTRF CDC25B-CDK2/CyclinA binding, anti-His/anti-Flag; stronger effect = higher value | z-score (no concentration beside the values) | 0.72% of 94,000 active; in the data active = z-score above about 3.2
TAR Tat displ: TAR RNA-Tat peptide displacers, HIV-1, primary screen, biochemical, FRET, FAM/TAMRA-labeled Tat; HIV-1 TAR RNA, Tat peptide displacement FRET; stronger effect = higher value; z-score (concentration not given with the values); 0.6% of 100,000 active; active = z-score of 3 or more in at least 2 runs
Numbers without * were called inactive; . = no result shown. An excerpt weighted towards active compounds, which were near 0.86% of everything screened.

SMILES	CDC25B CDK2 inh	TAR Tat displ
NS(=O)(=O)c1ccc(NC(=O)C2=Cc3cc(Br)ccc3OC=C2)cc1	-0.49	-0.51
N#CC1=C2SCN(c3cccc(Cl)c3)CN2C(=O)CC1c1cccc(F)c1 (configuration not stated)	8.4*	-1.7
Cc1ccsc1CCNC(=O)CCc1nnc2ccc(NCc3ccco3)nn12	.	1.3
C=CCSc1nc2c(c(=O)[nH]1)C(c1cccs1)C(C(=O)OC(C)C)=C(C)N2 (configuration not stated)	-2.1	-1.2
CN(C)CCCNc1cc(N(C)CCO)c2noc3c2c1C(=O)c1ccccc1-3	-4	7*
O=S1(=O)C[C@H](N2CCN(c3ccccn3)CC2)[C@@H](S(=O)(=O)c2ccc(Cl)cc2)C1	-1.2	-0.32
O=S(=O)(c1ccc2ccccc2c1)N1CCN(Cc2ccc3c(c2)OCO3)CC1	-0.97	9*
CCOC(=O)C1CCN(c2cc(NCCOC)c3c4c(onc24)-c2ccccc2C3=O)CC1	-1.3	1.3
CC(C)OC(=O)c1ccc2[nH]c3c(c2c1)CCCC3	18*	-1.5
CC(C)OCCCNC(=O)c1ccc2c(=O)[nH]c3c(C(=O)NC4CCCC4)sc(=S)n3c2c1	.	2.1
Cn1c(=O)c2c(-c3ccccc3Br)n(-c3ccccc3N)cc2n(C)c1=O	0.87	2.5
COc1cccc(-c2nc(-c3cccs3)c(-c3cccs3)[nH]2)c1	-1.6	.
O=c1c2ccccc2n2c(-c3ccccc3F)nnc2n1Cc1ccc(F)cc1	-1.8	1.6
COc1cccc2cc(C3=Nn4c(nnc4-c4ccc(Br)cc4)SC3)c(=O)oc12	-1.6	.
c1ccc(CNc2cc(-c3ccccc3)nc3nncn23)cc1	4.6*	-0.07
O=c1ccc2ccc(O)cc2o1	.	0.33
Cn1cc(CCC(=O)NCc2ccccn2)c2ccccc21	.	1.2
CCOc1cc(C2CC(=O)N3CN(c4ccc(OC)cc4OC)CSC3=C2C#N)ccc1O (configuration not stated)	3.1*	-1.1
Oc1ccccc1CN(Cc1ccccc1)Cc1ccccc1	-0.68	0.39
CN1C(=O)C(C)(C)c2cc(S(=O)(=O)NC3CCCc4ccccc43)ccc21 (configuration not stated)	.	1.5
CCOC(=O)c1c(C)oc2c1c1c(c3ccccc32)OCN(CC2CCCO2)C1 (configuration not stated)	17*	-5.4
O=C(Nc1nc2cc(NS(=O)(=O)c3ccc(F)c(F)c3)ccc2s1)C1CCCCC1	.	2
Cc1nc2ccc(S(=O)(=O)NC(CC(C)C)C(=O)NC3CCC(C)CC3)cc2s1 (configuration not stated)	-0.33	1.1
COc1cccc2c1Oc1[nH]c(-c3ccc(C(=O)O)cc3)nc(=S)c1C2	2.7	33*
Cc1nnc2c(Nc3ccc(N(C)C)cc3)nc3ccccc3n12	0.17	0.85
SMILES	CDC25B CDK2 inh	TAR Tat displ
Cc1cc(O)c2c(c1)Cc1cccc(O)c1C2=O	.	7.7*
Cc1cc(C)n2nc(NCc3ccc(Cl)cc3)nc2n1	-2.1	2.4
COc1ccccc1C1Oc2ccccc2C2CC(c3cccnc3)=NN21 (configuration not stated)	-0.43	3.5*
CCOC(=O)c1nc(NCCN2CCOCC2)c2ccccc2n1	.	0.71
COc1cc2c(cc1OC)C1=C(C#N)CN(CCc3ccccc3)CN1CC2	2.1	0.19
O=C(Cn1nc2c(cc1=O)CCCC2)Nc1ccc(Cl)cc1	.	1.3
Cc1cc2c(NC(=O)c3ccccc3C(=O)O)cccc2nn1	21*	.
Cc1ccc(-c2ccc(=O)n(Cc3cccc(Br)c3)n2)cc1S(=O)(=O)N1CCCC1	0.07	0.18
CCc1cc(C=N)c([S-])s1.CCc1cc(C=N)c([S-])s1.[Zn+2]	19*	.
CCCc1cc(C(N)=S)ccn1	.	22*
CC(C)=CCC/C(C)=C/CC/C(C)=C/CO	.	0.89
CCNC(=O)N(Cc1nc(-c2ccc(Cl)cc2)no1)C1CCCCC1	-2.3	0.48
CCCCSc1nc2c(c(=O)[nH]1)C(c1ccc(OC)cc1)C(C(=O)OC(C)C)=C(C)N2 (configuration not stated)	-0.92	0.73
CCOC(=O)c1c(NC(C)=O)sc2c1CCCC2=O	-1.8	0.7
Cc1ccc(NC(=O)Nc2c(C)nc3nc[nH]n3c2=O)cc1C	.	0.38
COc1ccc(-n2c(=O)[nH]c(=O)c3sc(N)nc32)cc1	0.15	7.3*
CCOC(=O)N1CCC(Nc2c(NC3CCCCC3C)c(=O)c2=O)CC1 (configuration not stated)	-1.9	2.2
COC(=O)c1sc2ccc(N)cc2c1OCC(C)C	3	-2.2
COCCNC(=O)Cc1noc2ccccc12	-0.32	1.3
Cc1ccccc1N1C(N)=NC(N)=NC1(C)C	-0.13	.
Cc1cc(C)cc(NC(=O)C2CCN(S(=O)(=O)c3c(C)noc3C)CC2)c1	-1.2	.
O=C(NC1CCCC1)C1CC(c2c(F)cccc2Cl)=NO1 (configuration not stated)	-0.78	0.45
O=C(O)c1cc(N2C(=O)c3c(Cl)c(Cl)c(Cl)c(Cl)c3C2=O)ccc1Cl	8.6*	.
c1ccc(-c2ccc(C3Nc4cccc5cccc(c45)N3)cc2)cc1	0.78	5.3
Cc1ccc(C)n1-c1sccc1C(=O)NN	-1.6	.
SMILES	CDC25B CDK2 inh	TAR Tat displ
CN(C)CCCNC(=O)c1cc2c(n(-c3ccc(Cl)cc3)c1=O)CCCC2=O	-0.44	-0.77
Cc1ccc(C)n1-c1ccc(Br)cc1C(=O)O	-0.62	19*
CCOC(=O)c1nnc(-c2ccc(Br)cc2)o1	-1	4.7
Cn1c(=O)c2c(-c3ccccc3Br)n(-c3ccc4[nH]c(=O)[nH]c4c3)cc2n(C)c1=O	6.2*	2.3
CCCCOC(=O)C1=C(C)NC2=C(C(=O)CC(c3ccccc3)C2)C1c1ccco1 (configuration not stated)	1.4	1.6
CN(C)c1ccc(O)c2c1C[C@H]1C[C@H]3[C@H](N(C)C)C(=O)C(C(N)=O)=C(O)[C@@]3(O)C(=O)C1=C2O	.	20*
O=c1[nH]c2ccc(NCc3cc(Br)ccc3OCc3ccccc3)cc2[nH]1	13*	-3.1
COc1ccc2c(c1)c(=O)oc1c(C)c3occ(-c4ccccc4)c3cc12	-0.06	0.58
Clc1ccccc1/C=C/c1nn2c(-c3ccncc3)nnc2s1	-0.92	0.36
COCCNC(=O)Nc1cc2ccc(OC)cc2n1C	-0.97	0.06
Cc1nn(S(=O)(=O)c2ccc(Cl)cc2)c(C)c1S(=O)(=O)N1CCCC1	.	0.85
Cc1cc(C)n(CCCO)c(=O)c1C#N	1	0.5
O=C(c1ccccc1)c1oc2ccccc2c1NC(=O)c1nn(-c2ccc(F)cc2)ccc1=O	1.7	0.32
CCCc1nnc(NC(=O)C2CC(=O)N(CCc3c[nH]c4ccc(Cl)cc34)C2)s1 (configuration not stated)	-0.78	0.68
c1cnc2sc(N3CCC4(CC3)OCCO4)nc2c1	-2.2	.
Fc1ccc(C2CC(c3cccc4ccccc34)n3ncnc3N2)cc1 (configuration not stated)	0.51	1.2
CN1C(=O)CSc2ccc(NC(=O)NCc3cccnc3)cc21	4.8*	0.5
O=c1c(O)c(-c2ccc(O)c(O)c2)oc2cc(O)ccc12	.	3.6
O=C(CCc1nc2sc3c(c2c(=O)[nH]1)CCCCC3)NCCN1CCOCC1	.	5.5*
c1nc(N2CCCC2)c2nc3n(c2n1)CCCC3	.	1.4
